In PubChem BioAssay AID2685 (National Center for Advancing Translational Sciences (NCATS), 2010):
Screen size: about 320,000 compounds; about 2,100 (0.66%) were called active. About 53% were inconclusive and are not listed. This is one part of a sample in which actives are shown more often than they occur. Calls come from the whole dose curve; as a rule, active = well fitted inhibition curve with a large enough effect in the signal ratio, with a control signal flat (not every such curve was filed as active); inconclusive = small, poorly fitted or top-dose-only effect, or effect the other way, or a change in a side signal; inactive = flat fitted curve, though single readings scatter; the % refers to the signal ratio.
Potency is the fitted concentration of half-maximal effect.

Assay: qHTS Assay for Lipid Storage Modulators in Drosophila S3 Cells;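 for cell number change: cells counted by Cell Tracker Red CMTPX staining in the red channel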
Settings: BODIPY lipid droplet fluorescence, 18-24 h, cells fed with added oleic acid; cell number change: measured here: cell count max response; series mostly up to 46.1 µM
Outline: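 Drosophila S3 cells got compounds at several concentrations plus oleic acid (400 uM solution). Laser-scanning cytometry with 488 nm excitation read lipid droplets at 500-530 nm and cells at 575-640 nm. Percent activity was relative to 20 uM Triacsin C.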
In the case of O=C(c1ccco1)N1CCN(C(=O)C2CC2)CC1, the Potency is reported as “inactive” and the cell number change is reported as 3.46%.
For O=C(CCN1C(=O)c2ccccc2C1=O)Nc1ccc(F)cc1F, the Potency was “inactive” and the cell number change was 5.85%.
With Cc1cc(C)c(CN2CCC(N3CCC(C(=O)NCC4CCCO4)CC3)CC2)cc1C (centres undefined) the Potency was “inactive”.
With O=C(CCS(=O)(=O)c1ccc(F)cc1)Nc1nc(-c2ccncc2)cs1 the Potency was “inactive” and the cell number change was -16.7%.
For CC(=O)N1CC(C)Sc2ccc(S(=O)(=O)NCc3ccc(Cl)cc3)cc21 (centres undefined), the Potency was “inactive” and the cell number change was 17.6%.
For COc1ccccc1CNC(=O)C1CCCN(S(=O)(=O)c2cnc[nH]2)C1 (centres undefined), the Potency was “inactive” and the cell number change was 23%.
With Cn1cc(Cl)c(C(=O)Nc2nc3ccc([N+](=O)[O-])cc3s2)n1 the Potency was “inactive” and the cell number change was -2.18%.
With CCN(C(=O)COC(=O)/C(=C/c1ccccc1)n1nnnc1C)C1CCCCC1 the Potency was 7.31 µM (active) and the cell number change was -1.15%.
In the case of CC(C)CC(=O)Nc1ccc(C(=O)CN2CCN(c3ccc(O)cc3)CC2)cc1, the Potency is reported as 4.61 µM (active) and the cell number change is reported as -10.4%.
In the case of CC1=Nc2ccccc2/C1=C\c1nc(-c2ccc(F)cc2)oc1O, the Potency is reported as 4.11 µM (active) and the cell number change is reported as -8.49%.
In the case of NC(=NCCc1ccccc1)NS(=O)(=O)c1ccccc1, the Potency is reported as “inactive” and the cell number change is reported as 16.5%.
With Cn1c(SCc2ccccc2Cl)nc2c1c(=O)[nH]c(=O)n2C the Potency was “inactive” and the cell number change was 3.04%.
In the case of CCOC(=O)c1cc(-c2ccccc2)nn1Cc1cc(CC)no1, the Potency is reported as “inactive” and the cell number change is reported as -20.2%.
For CCn1c(CSCc2ccc(C)cc2)nnc1SCC(=O)NCc1ccccc1, the Potency was 20.6 µM (active) and the cell number change was -15.2%.
For O=C(NC(Cc1ccccc1)C(=O)O)/C(=C/c1ccc(Cl)cc1)NC(=O)c1ccccc1 (centres undefined), the Potency was “inactive” and the cell number change was 1.96%.
In the case of N#Cc1ccc(CN2CCN(C(=O)CCNS(=O)(=O)c3ccc(F)c(Cl)c3)CC2)cc1, the Potency is reported as 20.6 µM (active) and the cell number change is reported as -29%.
In the case of COc1ccccc1CNC(=O)c1oc2ccc(S(=O)(=O)N3CCCC3)cc2c1C, the Potency is reported as “inactive”.
For CN(C)C(CNC(=O)c1ccc(S(=O)(=O)Nc2ccccc2)cc1)c1ccco1 (centres undefined), the Potency was “inactive” and the cell number change was 14.1%.
In the case of COc1cccc(CNC(=O)CCl)c1, the Potency is reported as “inactive” and the cell number change is reported as 5.99%.
With CCCCN(C(=O)c1ccccc1F)c1c(N)n(CCC)c(=O)[nH]c1=O the Potency was “inactive” and the cell number change was 28.6%.
In the case of CC(C)NC(=O)C(OC(=O)c1ccccc1)C(OC(=O)c1ccccc1)C(=O)O (centres undefined), the Potency is reported as “inactive” and the cell number change is reported as 7.86%.
In the case of Cc1ccc(S(=O)(=O)N2CCOCC2)cc1NC(=O)COC(=O)c1cnc(Cl)c(Cl)c1, the Potency is reported as “inactive” and the cell number change is reported as 24.4%.
With CNc1cc([N+](=O)[O-])ccc1N/C=C/C(=O)c1cccs1 the Potency was “inactive” and the cell number change was -14.6%.
With CC(NC(=O)NCCCC(=O)O)(C(F)(F)F)C(F)(F)F the Potency was 29.1 µM (active) and the cell number change was -5.28%.
With CCc1ccccc1NC(=O)CN(c1ccc(OC)cc1OC)S(=O)(=O)c1ccccc1[N+](=O)[O-] the Potency was “inactive” and the cell number change was -4.08%.
For COc1ccc(CCC(=O)OCC(=O)Nc2sccc2C(N)=O)cc1, the Potency was 6.51 µM (active) and the cell number change was -27.9%.
For O=C(CN1C(=O)NC2(CCCC2)C1=O)N1CCN(Cc2ccccc2)CC1, the Potency was “inactive” and the cell number change was 0.232%.
In the case of COc1ccc(CN(CC(=O)NCc2ccccc2)C(=O)c2csnn2)cc1, the Potency is reported as “inactive” and the cell number change is reported as 1.68%.
With CCOC(=O)C(NC(C)=O)(Nc1ccc(F)cc1)C(F)(F)F (centres undefined) the Potency was “inactive” and the cell number change was -0.408%.
For Cc1sc2ncn(CC(=O)N3CCCCC3)c(=O)c2c1S(=O)(=O)N1CCC(C)CC1, the Potency was “inactive” and the cell number change was 18.5%.
For Cc1ccc(S(=O)(=O)N2CCN(C(=O)c3nn(C(C)C)c(=O)c4ccccc34)CC2)cc1C, the Potency was “inactive”.
With COc1ccc(/C=C2/SC(=O)N(CC(O)Cn3c4ccccc4c4ccccc43)C2=O)cc1 (centres undefined) the Potency was “inactive” and the cell number change was -7.54%.
For CN(C)S(=O)(=O)c1ccc(C(=O)/C=C/c2cccnc2)cc1, the Potency was 0.326 µM (active) and the cell number change was 10.3%.
For O=C(COC(=O)C1CCC(=O)N1)Nc1ccc(Cl)cc1Cl (centres undefined), the Potency was “inactive” and the cell number change was -17%.
In the case of CCOC(=O)C1CCCN(C(=O)c2ccc3nc(-c4ccc(OC)c(OC)c4)c(-c4ccc(OC)c(OC)c4)nc3c2)C1 (centres undefined), the Potency is reported as 4.11 µM (active) and the cell number change is reported as -26.9%.
For Cc1cc(S(=O)(=O)NCc2ccccc2)ccc1OCC(=O)NCc1ccncc1, the Potency was “inactive” and the cell number change was 13.5%.
For CCOc1ccc2oc(C(=O)NC(C)(C)CC)c(C)c2c1, the Potency was “inactive” and the cell number change was -22.3%.
In the case of O=C(O)c1cc(-c2ccc(Cl)c(Cl)c2)n(-c2ccc(F)cc2)n1, the Potency is reported as “inactive” and the cell number change is reported as 20.6%.
In the case of C[C@@H](NC(=O)c1nc[nH]c1C(=O)NCC(=O)OC(C)(C)C)c1ccccc1, the Potency is reported as “inactive” and the cell number change is reported as 2.99%.
For Cc1ccc(S(=O)(=O)NC(CC(=O)n2nc(C)cc2C)c2ccccc2)cc1 (centres undefined), the Potency was “inactive”.
With Cc1cc(C(=O)N(C)Cc2c(F)cccc2Cl)c2ccccc2n1 the Potency was 5.17 µM (active) and the cell number change was -7.26%.
In the case of COCc1cc(C)nc(SCC(=O)Nc2ccc3c(c2)OCCO3)c1C#N, the Potency is reported as “inactive” and the cell number change is reported as 16.8%.
With COC(=O)C1=C(C)NC2=C(C(=O)c3ccccc32)C1c1cccc(OC)c1 (centres undefined) the Potency was “inactive” and the cell number change was -11.6%.
With CC(C)CCNC(=O)CN(Cc1ccccc1)C(=O)CCC(=O)Nc1nccs1 the Potency was “inactive” and the cell number change was 2.61%.
For Cc1ccc(S(=O)(=O)Oc2ccc(/C=C3/C(=N)N4C(=NC3=O)SN=C4S(C)(=O)=O)cc2)cc1, the Potency was “inactive” and the cell number change was -5.51%.
With CC1CCN(S(=O)(=O)c2ccc3ccccc3c2)CC1 the Potency was 3.26 µM (active) and the cell number change was 5.85%.
With CC1CCCCC1NC(=O)c1ccc(S(=O)(=O)NCC2CCCO2)cc1 (centres undefined) the Potency was “inactive” and the cell number change was 3.19%.
For COc1ccc(C(=O)OC(C(=O)c2ccccc2)c2ccccc2)cc1 (centres undefined), the Potency was “inactive” and the cell number change was -12.3%.
In the case of CS(=O)(=O)NN1C(=O)c2ccccc2NC1c1c[nH]c2ccccc12 (centres undefined), the Potency is reported as “inactive” and the cell number change is reported as 15.5%.
For CCOC(=O)c1cnc(NCc2ccccc2)nc1C, the Potency was “inactive” and the cell number change was -8.98%.
In the case of O=C(O)C1CCN(C(=O)c2ccccc2Cl)CC1, the Potency is reported as 18.4 µM (active) and the cell number change is reported as 6.2%.
For O=C(NCc1ccc(Cl)cc1)N1CCN(S(=O)(=O)c2ccccc2)CC1, the Potency was “inactive” and the cell number change was 17.1%.
For COc1ccc(CCNC(=O)c2ccc3c(c2)NC(=O)C(C(C)C)N3)cc1OC (centres undefined), the Potency was “inactive” and the cell number change was -27%.
In the case of CC(=O)Nc1ccc(S(=O)(=O)NCCC(=O)NCCCc2ccccc2)cc1, the Potency is reported as 1.64 µM (active) and the cell number change is reported as 6.57%.
For CCn1c(C)nnc1SCC(=O)NC1CCCCCC1, the Potency was “inactive” and the cell number change was -4.99%.
For CC(C)c1ccc(CNCCCSc2ncccn2)cc1, the Potency was “inactive” and the cell number change was -5.03%.
For COc1ccc(OCC(=O)N2CC3(C)CC2CC(C)(C)C3)cc1 (centres undefined), the Potency was “inactive”.
In the case of Cc1ccc(NS(=O)(=O)c2cccc(C(=O)NCC(c3ccco3)N3CCCC3)c2)cc1 (centres undefined), the Potency is reported as “inactive” and the cell number change is reported as -2.68%.
In the case of Cc1ccc(NC(=O)C(C)SCC(=O)Nc2ccc(F)cc2)cc1S(=O)(=O)N1CCOCC1 (centres undefined), the Potency is reported as “inactive”.
In the case of COc1ccccc1/C=C/C(=O)OCC(=O)NCc1ccco1, the Potency is reported as “inactive” and the cell number change is reported as 4.89%.
